# The campaign covered roughly 65,000 compounds. About 2,100 (3.2%) showed an effect of 50% or more. The median lay at about -52%. For the sample, strong results were picked, then their nearest neighbours and some compounds at random.
# Test system: Plasmodium falciparum
# Assay: Screen against P. falciparum Asexual Blood Stage (ABS), at 5uM
# Format: functional, Dd2
# Details: tested at 5 uM
row,SMILES,INHIBITION
1,Cc1ccoc1C(=O)N1CCCC(c2cc(C(F)(F)F)[nH]n2)C1 (centres undefined),-127%
2,CCCN(C(=O)c1ccccn1)c1nc2c(s1)CCc1c-2cnn1C,38.1%
3,CCN1CCC(CNC(=O)C2(c3cccc(C)c3)CC2)C1 (centres undefined),0.0435%
4,COc1ccc(F)cc1-c1ccccc1CC1CNCCNC1=O (centres undefined),51.7%
5,CC(C)NC(=O)[C@H]1C[C@@H]2[C@@H](C1)OCCN2Cc1cccs1,-20.5%
6,O=C(c1c[nH]cn1)N1CCC(F)(F)C2(CCN(c3cnccn3)C2)C1 (centres undefined),-94.9%
7,Cc1cccc2c(CCNC(=O)NCC[S+](C)[O-])c[nH]c12 (centres undefined),-103%
8,CCOc1c(CNCCCn2ccnc2)cc(Cl)cc1OC,66.5%
9,COCCN1CCCCC12CC(=O)N(c1cccc(C#N)c1)C2 (centres undefined),-132%
10,CCOCC(O)CN1CCN(C(=O)c2ccc(C)nc2)CC1 (centres undefined),60.7%
11,Cc1ccc(CN2CCC3(CCC3NS(=O)(=O)c3ccccc3)CC2)o1 (centres undefined),62.4%
12,COC(=O)c1ccc(CNCc2cn(C)nc2C)cc1,-133%
13,CN1CCCN(c2nccc(-c3cncnc3C3CCCCC3)n2)CC1,61.6%
14,CCc1nc(CN2CCN(C(=O)C3(C#N)CCCC3)CC2)cs1,-79.7%
15,CCN1CCCC1CN(CCN(C)C)S(=O)(=O)c1ccc(C#N)cc1 (centres undefined),59.7%
16,CCN(CC)C(=O)CN1CCC2(C=Cc3cc(Cl)c(C)cc3O2)CC1,49.3%
17,CC(OCC1CC1)C(=O)Nc1cccc(C(=O)Nc2ccncc2)c1 (centres undefined),-140%
18,COCCN1CCN(Cc2c(C)noc2C)Cc2cccnc21,-19.1%
19,COc1cc(CNCCc2cc(F)cc3c2OCOC3)cc(OC)c1,31.1%
20,Cc1cnn(CC2CN(CC(=O)Nc3cccnc3)CCO2)c1 (centres undefined),-66%
21,CN(C)CC1(O)CCCN(C(=O)Cc2ccc(Cl)c(Cl)c2)C1 (centres undefined),58.9%
22,COc1cc(CNC(C)c2cccc(Cl)c2)cc(OC)c1OC (centres undefined),63.5%

row,SMILES,INHIBITION
1,Cc1ccc(OC2(C(=O)NC(C)c3csc(C)n3)CCNCC2)cc1 (centres undefined),11.3%
2,Cc1ncnc(N2CCCN(c3nc4ccccc4s3)CC2)c1C,-442%
3,N#Cc1ccc(C2CC(=O)Nc3c2cnn3C2CCCC2)cc1 (centres undefined),53.3%
4,COc1ccc(CN(Cc2cncn2C)CC2CCCO2)c(OC)c1 (centres undefined),-22.7%
5,Cc1cc(C)n(CCCNc2ncnc3c2NC(=O)CN3)n1,-40.1%
6,CN1CCc2nc(C3CCCN(C(=O)CC(C)(C)C)C3)ncc2C1 (centres undefined),-102%
7,CN(C)CC1(O)CCCN(C(=O)CCn2cc(Cl)cn2)C1 (centres undefined),-101%
8,CN(C)C(=O)N1CCC(c2nc3ccc(-c4ccccc4)cn3n2)CC1,-52.3%
9,Oc1cc(-c2ccsc2)nc(C2CCN(Cc3cccnc3)CC2)n1,-96.9%
10,Cc1ccccc1N1CCCN(C(=O)CC2CN(C(C)C)CCO2)CC1 (centres undefined),11.3%
11,COc1ccc(CN2CCC3(CC2)CN(c2ccccn2)CCO3)cc1,62.3%
12,CCOCC(=O)NCCn1ccc(-c2ccccn2)n1,-74.8%
13,Oc1cc(C2CCCCN2CC2CC2)nc(-c2ccncc2)n1 (centres undefined),-48.7%
14,O=C(c1cccs1)N1C[C@H]2CCC[C@@]2(COCC2CCOCC2)C1,-18.1%
15,CCCC(NC(=O)c1ccc(OC)cc1C)c1nnn[nH]1 (centres undefined),-54.4%
16,O[C@@H]1CC(CNCC2CC2)(COc2cccnc2)C[C@@H]1O (some centres undefined),-24.8%
17,COc1ccc(-n2cccn2)cc1S(=O)(=O)N1C[C@H](C2CC2)[C@@H](N)C1,58.9%
18,O=C(O)Cn1ccc(=O)c2ccccc21,-123%
19,CCn1ccnc1CN1CCCN(C(=O)COC2CCCCC2)CC1,-84.3%
20,CN(C)C1CCC2(CCN(Cc3cccnc3)CC2)c2ccccc21 (centres undefined),31.3%
21,CCn1nccc1CNC(=O)Cn1cc2c(n1)c(C)nn2C(C)C,-127%
22,COc1cc(C(=O)N2CCCC(n3ccnc3)C2)cc2c1OCCO2 (centres undefined),-16.1%

row,SMILES,INHIBITION
1,COc1ccc(CNc2c(N3CCN(C(C)=O)CC3)c(=O)c2=O)cc1,-16.8%
2,CCOc1ccc(N2CCCN=C2NC(=O)c2ccc(Cl)cc2)cc1,-71.7%
3,O=C1CC(c2cccnc2)c2c(sc3c2CCCC3)N1 (centres undefined),29.8%
4,CCc1[nH]c2c(CNC(=O)C3CCCN(C)C3)cc(C)cc2c1C (centres undefined),0.72%
5,CCn1ccnc1CN1CCN(CC(=O)NC2CCOCC2)CC1,-29%
6,Oc1coc2cc(OC[C@@H]3CCCN4CCCC[C@H]34)ccc12,-8.29%
7,Fc1cccc(F)c1Cn1c(C2CCCNC2)cc2cccnc21 (centres undefined),66.1%
8,Cc1cnn(CC2CCCN2Cc2nccn2C)c1 (centres undefined),-72.8%
9,CN1CCO[C@@H]2CN(S(=O)(=O)c3ccccc3)CC[C@@H]2C1,33.8%
10,c1ccc(-c2nc3c(c(NCCc4c[nH]cn4)n2)CCNC3)cc1,51.1%
11,CCS(=O)(=O)N1CC(=O)N(Cc2ccccc2OC)CC(O)C1 (centres undefined),-105%
12,Cc1cnc(CCN(C)C(=O)c2cccc(C)c2O)s1,-152%
13,COc1cccc2c1OCC(Cc1cc(C(=O)N3CCCC3)ccn1)C2 (centres undefined),-9.28%
14,CC(C)c1nc(N2CCC(N3CCCCCC3)CC2)c2cnn(C)c2n1,51.9%
15,Fc1cccc(C2CCCN2Cc2nnnn2C2CC2)c1 (centres undefined),-26.9%
16,CN(C)CC(Nc1nc(N)nc2c1CCNCC2)c1ccccc1 (centres undefined),-104%
17,Cc1cc(-c2nn(C)c(Cl)c2CN2CC[C@H](CO)[C@@H](O)C2)no1,-69.4%
18,COc1cccc(-c2cc(CN)ccc2F)c1F,-77.3%
19,CC(C)(C)C(=O)N1C[C@H](c2ccsc2)[C@H]2CN(Cc3cccs3)CC[C@H]21,29.8%
20,Cc1ccccc1C1(C(=O)NCCN2CCCCC2C)CCOCC1 (centres undefined),28.2%
21,Cc1ccc(C(CNCc2ccc(C#N)cc2)N2CCOCC2)s1 (centres undefined),52.3%
22,NC(=O)C1CCN(c2nccc(-c3c[nH]nc3C3CCCCC3)n2)CC1,16.3%

row,SMILES,INHIBITION
1,Cc1nn(C)cc1S(=O)(=O)NCC(c1ccccc1)N1CCCCCC1 (centres undefined),12.9%
2,CCN1CCc2nc(N3CCOCC3)nc(NC(C)C)c2C1,16.7%
3,Cc1cc(NCc2ccc(N3CCNC(=O)C3)cc2)nc(C)n1,-39.6%
4,CNCCCNc1nc(C2CCCC2)nc2c1cnn2C,-38.7%
5,COc1ccccc1CN1CCCCC1c1n[nH]cc1-c1cc(C)no1 (centres undefined),66.4%
6,Cn1cc(CNCCNc2ncc(Cl)cc2Cl)cn1,54%
7,COc1ccccc1CNC(=O)COc1c(C)n(C)ccc1=O,-82.3%
8,CC(C)(CNC(=O)COc1cccc(F)c1)C(N)=O,60.6%
9,CC(C)Oc1ccc(CNC(=O)NCc2ccncc2)cc1F,-9.03%
10,O=C(CCc1ccccc1F)NS(=O)(=O)c1ccc2c(c1)OCCO2,-17.8%
11,Cc1nc2sccn2c1CNC1(c2ccccc2F)CCCC1,-5.97%
12,CC(C)CN1C(=O)CCC12CCC(NC(=O)NCc1cccnc1)CC2 (centres undefined),-167%
13,Cc1nc(CNCC2CN(C)CCO2)cs1 (centres undefined),-102%
14,COc1ccc(CNCC2CCN(CCO)CC2)cc1F,58.2%
15,O=C(c1cscn1)N1CCCC2(CCN2Cc2cccc(F)c2)C1 (centres undefined),26.8%
16,c1ccc(N2CCCC2)c(NCc2ccncc2)c1,-27.2%
17,COc1ccccc1-c1ccc(C(=O)N2C[C@@H]3CC[C@H]2CN(C)C3)cc1,-93.3%
18,Cc1ccc(OCc2occc2C(=O)O)cc1,-66.2%
19,c1coc(-c2[nH]c3ncccc3c2CN2CCCOCC2)c1,-12.7%
20,COCc1nc(C(=O)N2CCCC2Cn2cc(C)cn2)cs1 (centres undefined),-179%
21,Cn1ccnc1CN1CCC2(COCCN(S(=O)(=O)C3CC3)C2)C1 (centres undefined),-106%
22,Cc1ccccc1C1(C(=O)NCCN2CCCC2)CCOCC1,-5.04%

row,SMILES,INHIBITION
1,CCNC(=O)N(C)C1CCN(Cc2ncc(C)c(OC)c2C)CC1,69%
2,O=S(=O)(C1CC1)N1CCn2cc(CNc3ccccn3)nc2C1,-76%
3,O=S(=O)(N1CCCC1)N1C[C@@H](c2cccc(F)c2)[C@@H]2NCCCCC[C@H]21,25.3%
4,Cc1[nH]c2ccccc2c1-c1ccnc(N[C@H](CO)CC(C)C)n1,51.9%
5,Cc1cccc(C2(C(=O)NCC3CN(C)CCO3)CC2)c1 (centres undefined),0.579%
6,COc1ccccc1N1CCC(CNCc2cccc(OC)c2OC)C1 (centres undefined),57%
7,COCC(=O)N1CCC2(CCCN(Cc3cc(OC)ccc3F)C2)C1 (centres undefined),-70%
8,CN(C)c1cccc(C(=O)N2C[C@@H]3CC[C@H]2CN(C(=O)C2CCC2)C3)c1,-111%
9,OC[C@H]1CN(C2Cc3ccccc3C2)C[C@H]1CN1CCC(O)CC1,15.1%
10,O=C(C1CCOC1)N1CC2(CCN(c3ccccc3)C2)C1 (centres undefined),-3.52%
11,Cc1cc(Nc2ccc(F)cn2)cc(C2CCN(Cc3ncc[nH]3)C2)n1 (centres undefined),-49.2%
12,CCc1ccc(CN(C)C(=O)C(c2ccccc2F)N(C)C)nc1 (centres undefined),-0.644%
13,CN(C(=O)CN1CCCC1Cc1ccccc1)c1ccccc1 (centres undefined),22.7%
14,Cc1c(C)n(-c2ccccn2)c2nc3c(c(N)c12)CCCC3,21.3%
15,CN1CC2(CNCCN(C(=O)Nc3ccccc3)C2)CC1=O (centres undefined),33.2%
16,Cc1ccc(CNCC2CCN(CCO)CC2)cc1,13%
17,Cc1nc(C)n(CC2CCCCN2Cc2ncc(C(C)(C)C)o2)n1 (centres undefined),-43.5%
18,CCCn1ccnc1-c1nccn1CCn1cnnc1,-36%
19,Brc1cccnc1OC1CCNCC1,35.5%
20,N[C@@H]1CC[C@@H]1NC(=O)c1ccccc1OC(F)(F)C(F)F,42.2%
21,c1ccc(-c2ncc(CN3CCCCC3CCn3cccn3)cn2)nc1 (centres undefined),51%

# Source: ChEMBL document CHEMBL4513216, “Probing the Open Global Health Chemical Diversity Library for Multistage-Active Starting Points for Next-Generation Antimalarials” (ACS Infect Dis, 2020)
